Bioassay records as filed in PubChem.
D1 ag – activates the human D1 dopamine receptor. P21728. HEK293 T-REx D1 cells, calcium flux, agonist mode. activation, % at 2 µM. actives 1% (n = 360,000). AID 504660; note: 0% is about no effect
Target sequence (P21728 whole entry, looked up): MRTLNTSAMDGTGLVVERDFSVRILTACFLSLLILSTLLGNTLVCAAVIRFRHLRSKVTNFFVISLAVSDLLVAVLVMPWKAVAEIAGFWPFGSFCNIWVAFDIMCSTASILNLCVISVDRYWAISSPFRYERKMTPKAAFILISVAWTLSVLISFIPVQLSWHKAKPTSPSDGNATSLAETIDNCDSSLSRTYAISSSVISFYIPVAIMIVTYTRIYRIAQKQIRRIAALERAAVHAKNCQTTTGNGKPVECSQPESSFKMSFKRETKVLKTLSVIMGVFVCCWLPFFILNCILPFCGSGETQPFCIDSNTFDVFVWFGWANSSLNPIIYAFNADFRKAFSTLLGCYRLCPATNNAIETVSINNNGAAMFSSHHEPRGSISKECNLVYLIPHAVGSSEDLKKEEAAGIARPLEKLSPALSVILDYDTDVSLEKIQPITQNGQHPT
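Agonism was scored from calcium flux recorded over 180 s (1 read/s) after pintool compound addition, following a 10-cycle baseline. Cells were inducible force-coupled HEK293 TREx D1, plated overnight at 30 C and loaded with no-wash calcium dye.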
TRHR ag – agonists of human TRH receptor; P34981; TRHR cells, calcium flux fluo-8, FDSS agonist mode; activation, % at 2 µM; actives 0.18% (n = 360,000); AID 493084; note: 0% is about no effect
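Agonist-mode FDSS calcium read (Ex 480/Em 530, 1 s cycles) in 1536-well TRHR cells with fluo-8 dye, after 10-cycle baseline and 23 nL compound addition; TRH at EC20 (10 nM final) added afterwards for the enhancer phase.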
D1 PAM – enhances dopamine response at the human D1 receptor; P21728; HEK293 TREx D1 cells, calcium flux, dopamine EC20 potentiation; potentiation, % at 10 µM; actives 0.036% (n = 360,000); AID 504651; in the data active = potentiation above about 30%; note: 0% is about no effect
TRHR PAM – TRH receptor (human) allosteric enhancement | actives 0.66% (n = 360,000) | enhancement, % at 2 µM | TRHR cells, fluo-8 calcium fluorescence, EC20 TRH enhancement | P34981; in the data active = enhancement above about 30%; note: 0% is about no effect
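Enhancer read-out: after compound pinning and an initial kinetic agonist-mode read, an EC20 of TRH (10 nM final) was injected and fluo-8 calcium signal (Ex 480/Em 530) followed at 1 s/cycle for 100 cycles in TRHR-expressing cells.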
D1 antagonist – antagonists of human D1 dopamine receptor; actives 3.2% (n = 360,000); HEK293 TREx D1 cells, calcium flux, dopamine EC80; stronger effect = lower value; AID 504652; P21728; activity change, negative = inhibition, % at 10 µM; in the data active = activity change below about -30%; note: % is set by controls: 0 for no effect and ±100 for the full control effect
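Kinetic fluorescence of a calcium dye serves as the read-out. D1-expressing Hek293 Trex cells, induced overnight at 30 C, are exposed to compound for 180 s before an EC80 dopamine addition, then read 180 s further.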
* hit, by the source's call. Sampled rows, rich in hits. Any-hit rate of the full collection: about 4.7%. Cut-off read from the data, not from the text of the source, unless noted: active = activation above about 30%; inactive = the rest.

CN(CCCC1CCCC1)C(=O)CC1C(=O)NCCN1Cc1cccc(F)c1F (centres undefined) was read as D1 ag 0, TRHR ag 0, D1 PAM 30*, TRHR PAM 4 and D1 antagonist 9.
`Cc1cc(NC(=O)CSc2nnc(NC(=O)C3CC(=O)N(c4ccccc4C)C3)s2)no1` (centres undefined) gave D1 ag 2, TRHR ag 0, D1 PAM 10, TRHR PAM 0 and D1 antagonist 9.
Cc1cccc(-n2c(=O)c3c(c4cc(C)ccc4n3C)n(C)c2=O)c1 was read as D1 ag -2, TRHR ag -1, D1 PAM -2, TRHR PAM -12 and D1 antagonist -1.
`CCN(CC)CCn1c2ccc(F)cc2c2nc(C)sc21` gave D1 ag -3, TRHR ag -1, D1 PAM -1, TRHR PAM -1 and D1 antagonist -5.
`COc1ccc(OC)c(C(=O)COC(=O)CN2C(=O)NC3(CCCCC3C)C2=O)c1` (centres undefined) gave D1 ag 1, TRHR ag 0, D1 PAM -4, TRHR PAM 33* and D1 antagonist 3.
Screening COC(=O)CN(c1ccccc1C)S(C)(=O)=O returned D1 ag 1, TRHR ag 0, D1 PAM -4, TRHR PAM -4 and D1 antagonist -38*.
COc1ccc(-c2nnc(SCc3ccccc3)n2N)cc1 was read as D1 ag 63*, TRHR ag 0, D1 PAM -5, TRHR PAM 4 and D1 antagonist -29.
For CCOC(=O)c1ccc(NC(=S)NNC(C)(C)C)cc1 the results were D1 ag 2, TRHR ag 0, D1 PAM -2, TRHR PAM 10 and D1 antagonist -36*.
Screening CC(c1c(O)c2ccccc2[nH]c1=O)C1(C)CCC(O)C(C)(C)O1 (centres undefined) returned D1 ag -3, TRHR ag -1, D1 PAM -2, TRHR PAM -2 and D1 antagonist 0.
`Cc1cc(NCc2ccco2)nc2cc(O)ccc12` gave D1 ag 1, TRHR ag 1, D1 PAM -5, TRHR PAM -3 and D1 antagonist -6.
`COc1ccccc1CNC(=O)Cn1c(=O)oc2cc(S(=O)(=O)NCc3ccccc3)ccc21` gave D1 ag 4, TRHR ag 0, D1 PAM -8, TRHR PAM -7 and D1 antagonist -15.
`CCOc1ccc(/C=C/c2nc(C#N)c(NC(C)c3ccccc3)o2)cc1` (centres undefined) gave D1 ag 3, TRHR ag 0, D1 PAM 1, TRHR PAM -3 and D1 antagonist 2.
`Cc1ccc(NC(=O)C2(C)Cc3ccccc3C(=O)O2)c(C)c1` (centres undefined) gave D1 ag 8, TRHR ag 1, D1 PAM 0, TRHR PAM 50* and D1 antagonist -4.
Screening Cc1cc(F)ccc1S(=O)(=O)N1CCCOC1CNC(=O)C(=O)NCCc1ccccc1 (centres undefined) returned D1 ag 3, TRHR ag 0, D1 PAM -5, TRHR PAM -6 and D1 antagonist -34*.
`CCCCn1c(N)c(N(CCOC)C(=O)CCNC(=O)c2ccccc2Cl)c(=O)[nH]c1=O` gave D1 ag 1, TRHR ag 1, D1 PAM 2, TRHR PAM 3 and D1 antagonist 8.
For O=C(CCCc1nc(-c2ccccc2)no1)Nc1cc(C(F)(F)F)cc(C(F)(F)F)c1 the results were D1 ag 15, TRHR ag 2, D1 PAM 0, TRHR PAM 2 and D1 antagonist -18.
`COc1ccccc1NC(=O)COC(=O)c1ccc(N2CCCC2=O)cc1` gave D1 ag 4, TRHR ag 0, D1 PAM 0, TRHR PAM 0 and D1 antagonist -31*.
O=C(C1CCN(S(=O)(=O)c2cccnc2)CC1)N1CCN(c2cccc(Cl)c2)CC1 was read as D1 ag 11, TRHR ag -1, D1 PAM -1, TRHR PAM 5 and D1 antagonist -83*.
CCOC(=O)c1nc(-c2ccc(OC)c(OC)c2)no1 was read as D1 ag 3, TRHR ag 1, D1 PAM 7, TRHR PAM 2 and D1 antagonist 3.
For COc1ccccc1C(=O)Nc1ccc(S(=O)(=O)Nc2nc(C)cc(C)n2)cc1 the results were D1 ag 3, TRHR ag 0, D1 PAM -2, TRHR PAM 5 and D1 antagonist -16.
Screening CC1CCCN(CC(O)COc2ccc(-c3ccccc3)cc2)C1 (centres undefined) returned D1 ag 42*, TRHR ag 2, D1 PAM -2, TRHR PAM 0 and D1 antagonist 2.
Screening Cc1noc(C)c1CCC(=O)Nc1c(C(C)C)cccc1C(C)C returned D1 ag 1, TRHR ag 1, D1 PAM -4, TRHR PAM -1 and D1 antagonist 2.
Fc1ccc(Nc2nc3nonc3nc2Nc2cccc(C(F)(F)F)c2)cc1 was read as D1 ag 24, TRHR ag 7, D1 PAM -3, TRHR PAM -10 and D1 antagonist -37*.
CC(=O)c1cccc(NC(=O)COC(=O)c2ccccc2C)c1 was read as D1 ag 15, TRHR ag -1, D1 PAM -4, TRHR PAM 31* and D1 antagonist -17.
For COc1ccc(CC(=O)Nc2ccc(S(=O)(=O)Nc3ncccn3)cc2)cc1 the results were D1 ag 2, TRHR ag 0, D1 PAM 6, TRHR PAM -2 and D1 antagonist 5.
`CCOc1ccc(-c2c(C(=O)N/N=C/c3ccsc3)nnn2-c2nonc2N)cc1` gave D1 ag 38*, TRHR ag 0, D1 PAM 2, TRHR PAM 7 and D1 antagonist 33.
For COc1cc(/C=C(\C#N)c2ccccn2)cc(OC)c1O the results were D1 ag 38*, TRHR ag 47*, D1 PAM -1, TRHR PAM 5 and D1 antagonist 2.
COc1ccc(CNC(=O)COC(=O)CCCOc2ccc(Cl)cc2Cl)cc1 was read as D1 ag 31*, TRHR ag -1, D1 PAM 4, TRHR PAM -1 and D1 antagonist -3.
`Cc1oc(-c2ccccc2Cl)nc1Cn1c(SCc2cccc(F)c2)nc2cccnc21` gave D1 ag 13, TRHR ag 2, D1 PAM 4, TRHR PAM 1 and D1 antagonist 7.
